Results: PubChem BioAssay (NCATS)
Values joined by “and” are separate entries in the source; they are usually repeats but may differ in a detail not shown here. Identical values can stand only once. Records with an inconclusive call do not appear. A number with no mark means an inactive call. Active and inactive are the calls of the source. The call rests on the fitted dose curve; in most records, active means well fitted curve in the direction sought with a large enough effect; inconclusive means small, poorly fitted or top-dose-only effect, or another doubt; inactive means no such curve, though single readings can be large; an effect the other way counts as inactive or inconclusive.

Tests used:
[1] = biological target: Cellular tumor antigen p53 (Homo sapiens) (UniProt P04637); assay: Primary qHTS for small molecule compounds that upregulate eGFP-tagged delta133p53alpha (in N-terminal) cells. (AID 2060322); conditions: NCI-H358 eGFP-delta133p53alpha fluorescence, 24 h; activation: active compounds read high; further: nearly all actives have a fitted effect of over 75% in size; further: potency means the concentration at half of the fitted maximal effect;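 on activation: 0% = DMSO vehicle and 100% = reference activator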
Method in brief: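 NCI-H358 cells pre-induced 24 h with 10 ng/ml doxycycline to express N-terminal eGFP-delta133p53alpha, then dosed 24 h at 37C without doxycycline; fixed, Hoechst-stained, GFP intensity by laser scanning cytometry, normalized to DMSO (0%) and 57.5 uM 5-azacytidine (100%).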

[2] = biological target: Aldehyde dehydrogenase, mitochondrial (Homo sapiens) (UniProt P05091); assay: qHTS for Inhibitors of the Aldehyde Dehydrogenase Family (ALDH2) Primary screen (AID 2061308); conditions: ALDH2 enzyme inhibition qHTS, 1536-well; series mostly up to 56 µM;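 further: plate controls were vehicle for no effect and reference inhibitor for full effect; nearly all actives have a fitted effect of over 55% in size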
[3] = biological target: Retinaldehyde dehydrogenase 3 (Homo sapiens) (UniProt P47895); assay: qHTS for Inhibitors of the Aldehyde Dehydrogenase Family (ALDH1A3) Primary screen (AID 2061315); conditions: ALDH inhibition qHTS; series mostly up to 56 µM;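 further: plate controls were DMSO vehicle for no effect and reference inhibitor for full effect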
[4] = BET inhibitor-based combinations targeting novel dependencies in MECOM-rearranged (r) AML: OCI-AML3 cell line (AID 2202232); conditions: CellTiter-Glo luminescence, 48 h; Potency: OCI-AML3 viability; series mostly up to 46 µM; further: nearly all actives have a fitted effect of over 35% in size; further: potency means the concentration at half of the fitted maximal effect
Method in brief: (§1)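 Each compound was tested at eleven concentrations on cells seeded at 500/well. After two days' incubation, ATP-based luminescence reported viability; responses relative to DMSO and blank wells yielded AUC and cell-line-centred Z-AUC.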

[5] = BET inhibitor-based combinations targeting novel dependencies in MECOM-rearranged (r) AML: UCSD-AML1 cell line (AID 2202235); conditions: UCSD-AML1 AML cells viability, CellTiter-Glo, 48 h; series mostly up to 46 µM; further: nearly all actives have a fitted effect of over 40% in size; further: potency means the concentration at half of the fitted maximal effect
Method in brief: (§2)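 First, 500 cells per well were seeded; next, drugs were pinned as 11-point doses; then plates sat 48 hr in the incubator; finally CellTiter-Glo was added and luminescence read, with AUC and Z-AUC computed.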

[6] = BET inhibitor-based combinations targeting novel dependencies in MECOM-rearranged (r) AML: MV-4-11 cell line (AID 2202233); conditions: MV-4-11 AML viability, CellTiter-Glo luminescence, 48 h; series mostly up to 46 µM; further: nearly all actives have a fitted effect of over 45% in size; further: potency means the concentration at half of the fitted maximal effect
Method in brief: as §2

[7] = BET inhibitor-based combinations targeting novel dependencies in MECOM-rearranged (r) AML: HNT-34 cell line (AID 2202234); conditions: HNT-34 AML viability, CellTiter-Glo luminescence, 48 h; series mostly up to 46 µM; further: potency means the concentration at half of the fitted maximal effect; nearly all actives have a fitted effect of over 35% in size
Method in brief: as §2

[8] = BET inhibitor-based combinations targeting novel dependencies in MECOM-rearranged (r) AML: AML-191 cell line (AID 2202236; further: potency means the concentration at half of the fitted maximal effect; nearly all actives have a fitted effect of over 35% in size); conditions: AML-191 viability, CellTiter-Glo luminescence, 48 h; series mostly up to 46 µM
Method in brief: as §1

[9] = BET inhibitor-based combinations targeting novel dependencies in MECOM-rearranged (r) AML: AML-194 cell line (AID 2202237; further: nearly all actives have a fitted effect of over 40% in size; further: potency means the concentration at half of the fitted maximal effect); conditions: AML-194 (MECOM-r AML) viability, CellTiter-Glo, 48 h; series mostly up to 46 µM
Method in brief: as §1

Sequence of Cellular tumor antigen p53 (Homo sapiens) (P04637 whole entry, looked up): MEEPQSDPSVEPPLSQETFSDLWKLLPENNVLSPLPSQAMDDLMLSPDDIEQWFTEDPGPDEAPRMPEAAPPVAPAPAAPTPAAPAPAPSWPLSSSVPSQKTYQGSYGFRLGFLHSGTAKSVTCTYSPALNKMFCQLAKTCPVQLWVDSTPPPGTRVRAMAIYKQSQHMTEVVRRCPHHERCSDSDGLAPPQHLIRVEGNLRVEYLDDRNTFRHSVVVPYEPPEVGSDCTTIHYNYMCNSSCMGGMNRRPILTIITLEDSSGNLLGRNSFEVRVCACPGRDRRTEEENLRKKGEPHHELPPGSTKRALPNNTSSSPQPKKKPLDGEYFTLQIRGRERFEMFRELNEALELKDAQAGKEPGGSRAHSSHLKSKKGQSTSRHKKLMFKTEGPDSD

| SMILES | activation [1] | Potency [2] | Potency [3] | Potency [4] | Potency [5] | Potency [1] | Potency [6] | Potency [7] | Potency [8] | Potency [9] |
| --- | --- | --- | --- | --- | --- | --- | --- | --- | --- | --- |
| Cc1cccc(Nc2nc(-c3ccncc3)cs2)c1 | 11.1% and -1.43% | inactive | inactive | inactive | inactive | – | – | – | – | – |
| Cc1c(C(=O)N2CCOc3ccc(-c4ccc(N)nc4)cc3C2)ccc(S(C)(=O)=O)c1F | – | inactive | inactive | – | 0.742 µM (active) | 26.9 µM (active) | 6.61 µM (active) | 2.95 µM (active) | 1.86 µM (active) | – |
| Nc1cccc(S(=O)(=O)N2CCCN(S(=O)(=O)c3ccc4c(c3)OCCO4)CC2)c1 | 17.7% | inactive | inactive | inactive | – | – | inactive | – | – | inactive |
| CCn1c(C(=O)N(C2CC2)C2CC2)cc2c3c(ncn3C)c(Nc3cc(C)n(C)n3)nc21 | -29.5% | inactive | inactive | – | 3.32 µM (active) | – | 2.63 µM (active) | 16.6 µM (active) | – | – |
| CCS(=O)(=O)c1cccc(-c2cc(C(=O)NC3CCN(C)CC3)c(C)c3[nH]c4ncc(C)cc4c23)c1 | – | inactive | inactive | 1.48 µM (active) | 0.934 µM (active) | 12.2 µM (active) and 5.88 µM (active) | – | 0.235 µM (active) | 3.72 µM (active) | 2.63 µM (active) |
| CN(C)CC(=O)N1CCC(c2ccc(NC(=O)c3ncc(C#N)[nH]3)c(C3=CCCCC3)c2)CC1 | -0.715% | inactive | inactive | – | 5.25 µM (active) | – | 0.148 µM (active) | 10.5 µM (active) | – | – |
| CC(C)(C)Cn1c(N)nc2ccc(-c3[nH]c(C(C)(C)C)nc3-c3ccc(F)cc3)nc21 | -1.62% | inactive | inactive | – | inactive | – | 18.6 µM (active) | 23.5 µM (active) | – | – |
